# According to PubChem BioAssay (Tox21):
# Values without a mark were called inactive. Where a call stands in place of a potency, no number is given. Calls of active or inactive are those of the source. Unless noted, calls come from the whole dose curve; as a rule, active = well fitted curve in the direction sought with a large enough effect in the repeat runs; inconclusive = weak or mixed curves; inactive = no such curve, though single readings can be large; an effect the other way counts as inactive or inconclusive.
# Experiments:
# [1] = qHTS assay to identify small molecule antagonists of the thyroid receptor (TR) signaling pathway (AID 743065); note: nearly all actives have a fitted effect of over 55% in size; note: potency is the fitted concentration of half-maximal effect; for activity, negative = inhibition: series mostly up to about 70 µM
# In short: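 Antagonism measured as loss of luciferase signal in GH3 cells stably carrying a TRE-luciferase reporter, co-treated with compound and T3 (1 nM final) for 23.5 h at 37 C. Viability was read in the same well by CellTiter-Fluor.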
# [2] = system: thyroid hormone receptor (rat, GH3 cells); test: qHTS assay to identify small molecule agonists of the thyroid receptor (TR) signaling pathway (AID 743066; calls by dose curve)
# [3] = molecular target: Estrogen receptor (Homo sapiens) (UniProt P03372); test: qHTS assay to identify small molecule antagonists of the estrogen receptor alpha (ER-alpha) signaling pathway (AID 743069; active = well fitted curve in the direction sought with a large enough effect in the signal ratio in the repeat runs, not every such curve was filed as active; inconclusive = weak or mixed curves, or effect the other way; inactive = no such curve, though single readings can be large or run the other way; the % refers to the signal ratio; note: potency is the fitted concentration of half-maximal effect)
# Estrogen receptor (Homo sapiens), sequence (P03372 whole entry, looked up): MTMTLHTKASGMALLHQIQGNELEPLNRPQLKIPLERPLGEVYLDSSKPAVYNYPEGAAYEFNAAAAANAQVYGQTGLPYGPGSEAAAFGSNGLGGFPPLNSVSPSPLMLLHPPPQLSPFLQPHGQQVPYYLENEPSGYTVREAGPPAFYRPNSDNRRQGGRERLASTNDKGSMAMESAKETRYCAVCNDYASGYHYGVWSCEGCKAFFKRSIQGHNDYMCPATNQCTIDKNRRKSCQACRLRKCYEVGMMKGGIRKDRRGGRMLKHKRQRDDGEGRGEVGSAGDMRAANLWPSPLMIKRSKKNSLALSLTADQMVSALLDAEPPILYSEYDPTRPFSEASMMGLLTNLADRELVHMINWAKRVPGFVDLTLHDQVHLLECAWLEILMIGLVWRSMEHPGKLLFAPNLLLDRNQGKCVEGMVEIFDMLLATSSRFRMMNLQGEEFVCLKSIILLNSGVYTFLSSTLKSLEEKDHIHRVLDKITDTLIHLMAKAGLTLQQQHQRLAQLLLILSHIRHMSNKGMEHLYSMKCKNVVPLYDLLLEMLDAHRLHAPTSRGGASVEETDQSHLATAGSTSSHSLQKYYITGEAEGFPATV
# In short: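 Compound effects are measured against 17beta-estradiol stimulation in HEK293 cells with a UAS-controlled beta-lactamase reporter for ER-alpha. Exposure lasts 18 hr at 37C; LiveBLAzer B/G FRET substrate follows for 2 hr at room temperature.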
# [4] = qHTS assay to identify small molecule antagonists of the estrogen receptor alpha (ER-alpha) signaling pathway - cell viability counter screen (AID 743074; calls by dose curve;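 note: HEK293 cells carrying ER-alpha-UAS-bla reporter stimulated with 17beta-estradiol; nearly all actives have a fitted effect of over 45% in size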)
# [5] = molecular target: Estrogen receptor (Homo sapiens) (UniProt P03372); test: qHTS assay to identify small molecule agonists of the estrogen receptor alpha (ER-alpha) signaling pathway (AID 743075; calls by dose curve)
# [6] = molecular target: Estrogen receptor (Homo sapiens) (UniProt P03372); test: qHTS assay to identify small molecule agonists of the estrogen receptor alpha (ER-alpha) signaling pathway using the BG1 cell line (AID 743079); note: nearly all actives have a fitted effect of over 20% in size; note: potency is the fitted concentration of half-maximal effect
# [7] = qHTS assay to identify small molecule antagonists of the estrogen receptor alpha (ER-alpha) signaling pathway using the BG1 cell line (AID 743080; calls by dose curve;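 note: BG1 cells stimulated with 17beta-estradiol alongside compound; nearly all actives have a fitted effect of over 25% in size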; note: potency is the fitted concentration of half-maximal effect)
# In short: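 BG1-Luc-4E2 cells (endogenous full-length ER-alpha, stable 4×ERE-luciferase) were starved 5 days in phenol-red-free medium with 10% charcoal-stripped FBS, plated 24 h, then given compound plus 17beta-estradiol for 21.5 h at 37 C; ONE-Glo luminescence read after 30 min.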
# [8] = qHTS assay to identify small molecule antagonists of the estrogen receptor alpha (ER-alpha) signaling pathway using the BG1 cell line - cell viability counter screen (AID 743081);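 note: compound given together with 17beta-estradiol as the ER stimulus; nearly all actives have a fitted effect of over 45% in size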; note: potency is the fitted concentration of half-maximal effect
# [9] = molecular target: Aromatase (Homo sapiens) (UniProt P11511); test: qHTS assay to identify aromatase inhibitors (AID 743083); note: nearly all actives have a fitted effect of over 55% in size; note: potency is the fitted concentration of half-maximal effect; for activity, negative = inhibition: series mostly up to about 70 µM
# Aromatase (Homo sapiens), sequence (P11511 whole entry, looked up): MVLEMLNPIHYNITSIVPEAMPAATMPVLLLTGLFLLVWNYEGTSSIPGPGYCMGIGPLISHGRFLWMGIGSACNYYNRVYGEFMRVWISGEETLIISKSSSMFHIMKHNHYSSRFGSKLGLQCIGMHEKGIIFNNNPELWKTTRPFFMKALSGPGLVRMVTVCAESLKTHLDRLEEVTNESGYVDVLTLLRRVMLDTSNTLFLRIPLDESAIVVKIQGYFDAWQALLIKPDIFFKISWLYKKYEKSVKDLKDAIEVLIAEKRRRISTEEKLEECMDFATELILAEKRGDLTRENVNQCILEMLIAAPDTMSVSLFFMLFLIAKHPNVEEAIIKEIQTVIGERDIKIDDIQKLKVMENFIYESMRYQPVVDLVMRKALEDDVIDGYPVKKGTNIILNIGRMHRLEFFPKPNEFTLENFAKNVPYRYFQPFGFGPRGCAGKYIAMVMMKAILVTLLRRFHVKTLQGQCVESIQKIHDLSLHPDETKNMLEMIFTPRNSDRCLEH
# [10] = qHTS assay to identify small molecule antagonists of the thyroid receptor (TR) signaling pathway - cell viability counter screen (AID 743064); note: nearly all actives have a fitted effect of over 50% in size; note: potency is the fitted concentration of half-maximal effect
# In short: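 Plate GH3.TRE-Luc cells; incubate 4 h at 37 °C; add compound, then T3 to 1 nM final; incubate 23.5 h; add CellTiter-Fluor; incubate 30 min at 37 °C, 5% CO2; read fluorescence.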
Compound,Potency [1],Potency [2],Potency [3],Potency [4],Potency [5],Potency [6],Potency [7],Potency [8],Potency [9],Potency [10],"activity, negative = inhibition [3]","activity, negative = cytotoxicity [4]",activation [5]
Cc1ccc(NC(=O)N(C)C)cc1NC(=O)N(C)C,inactive,inactive,inactive,inactive,inactive,inactive,inactive,inactive,inactive,,,,
CC(O)Cn1cnc2c1c(=O)n(C)c(=O)n2C (centres undefined),inactive,inactive,,,,,,inactive,inactive,inactive,,,
CCC(Cl)CC(Cl)C(Cl)C(Cl)C(Cl)C(C)Cl (centres undefined),inactive,,,,,0.594 µM (active),,inactive,inactive,inactive,21.9% [at 15 µM],-22.7% [at 15 µM],3.15% [at 14.9 µM]
COc1ccc(-n2nc(C(F)F)cc2-c2ccc(S(C)=O)cc2)cc1 (centres undefined),,inactive,,inactive,inactive,inactive,,inactive,inactive,inactive,,,
COc1ccc(-c2cc(=S)ss2)cc1,,inactive,,inactive,inactive,,,inactive,inactive,inactive,,,
CC(C)OC(=O)c1ccccc1C(=O)OC(C)C,,,inactive,,inactive,inactive,inactive,inactive,inactive,inactive,,,
COc1cc(NC(C)CCCN)c2ncccc2c1 (centres undefined),,inactive,inactive,inactive,inactive,,,10.1 µM (active),inactive,11.4 µM (active),,,
CNS(=O)(=O)c1cc(C(=O)N2CCC(CCN3C4CCC3CC(n3c(C)nc5ccccc53)C4)(c3cccc(F)c3)CC2)c(Cl)cc1F (centres undefined),48.6 µM (active),,,inactive,,,,inactive,68.6 µM (active),54.5 µM (active),,,
COC(=O)C1=C(C)NC(C)=C(C(=O)OC(C)(C)CN(C)CCC(c2ccccc2)c2ccccc2)C1c1cccc([N+](=O)[O-])c1 (centres undefined),6.68 µM (active),,10.7 µM [inhibitor] (active),,inactive,,26.6 µM (active),inactive,18.8 µM (active),8.41 µM (active),,,
CCO[Si](C)(CCCOCC1CO1)OCC (centres undefined),,inactive,inactive,inactive,inactive,inactive,inactive,inactive,inactive,inactive,,,
CCCCCCCCCCCCCC(=O)OCC(O)CO (centres undefined),,inactive,,inactive,,,,inactive,inactive,inactive,,,
O=[N+]([O-])C1(Br)COCOC1,15.4 µM (active),,inactive,inactive,inactive,inactive,96.9 µM (active),inactive,30.6 µM (active),17.2 µM (active),,,
O[C@@H](CNC[C@H](O)[C@H]1CCc2cc(F)ccc2O1)[C@@H]1CCc2cc(F)ccc2O1,9.44 µM (active),,26.8 µM [inconclusive] (active),inactive,inactive,inactive,inactive,,33.5 µM (active),10.6 µM (active),,,
O=S(=O)(Cl)c1c(Cl)cccc1Cl,,,inactive,inactive,inactive,inactive,inactive,inactive,inactive,inactive,,,
CCOC(=O)c1ccc(NC(=O)CN2CCCCC2)cc1,,inactive,inactive,inactive,inactive,,,inactive,inactive,inactive,,,
CCOC(=O)c1c(N)sc2c1CCN(Cc1ccccc1)C2,,inactive,inactive,inactive,inactive,,,,inactive,inactive,,,
O=C(O)c1cc(Cl)cc(Cl)c1O,,inactive,,inactive,,,,inactive,inactive,inactive,,,
CCCOC(=O)c1c(Cl)c(Cl)c(Cl)c(Cl)c1C(=O)OCCC,,inactive,,inactive,,,,inactive,,inactive,,,
O=C(Oc1ccccc1)c1ccc2ccccc2c1O,,inactive,inactive,inactive,inactive,,,inactive,inactive,inactive,,,
CCOC(=O)C(C)O (centres undefined),,,inactive,inactive,inactive,inactive,inactive,,inactive,inactive,,,
CC/C=C\C/C=C\C/C=C\CCCCCCCC(=O)OCC,,inactive,,inactive,,,,inactive,,inactive,,,
CC12CC3CC(C)(C1)CC(N)(C3)C2,29.8 µM (active),,inactive,,inactive,inactive,inactive,inactive,inactive,29.8 µM (active),,,
CC(C)C(O)C(C)(C)CO (centres undefined),inactive,inactive,inactive,inactive,inactive,inactive,inactive,inactive,inactive,,,,
Cc1cccc(C)c1NC(=O)c1cc(S(N)(=O)=O)c(Cl)cc1O,inactive,inactive,,,,,,inactive,inactive,inactive,,,
CCN(CC)CCOc1ccccc1C(=O)CCc1ccccc1,26.6 µM (active),inactive,inactive,inactive,inactive,inactive,inactive,inactive,inactive,,,,
Cc1c(C2(c3cc(Br)c(O)c(Br)c3C)OS(=O)(=O)c3ccccc32)cc(Br)c(O)c1Br,21 µM (active),inactive,,,,,,11.8 µM (active),16.7 µM (active),42 µM (active),,,
CC(=O)OC(C)C[N+](C)(C)C (centres undefined),,,inactive,inactive,inactive,inactive,inactive,inactive,inactive,inactive,,,
C[C@H](CS)C(=O)N1CCC[C@H]1C(=O)O,inactive,inactive,,inactive,,,,inactive,inactive,,,,
CCN(CC)CCOC(=O)C(c1ccccc1)c1ccccc1,,inactive,,,,,,inactive,inactive,,,,
C[C@@H]1[C@H](O)[C@@H](C)/C=C/C=C\C=C\C=C\C=C\C=C\C=C\[C@H](O[C@@H]2O[C@H](C)[C@@H](O)[C@H](N)[C@@H]2O)C[C@@H]2O[C@](O)(C[C@@H](O)C[C@@H](O)[C@H](O)CC[C@@H](O)C[C@@H](O)CC(=O)O[C@H]1C)C[C@H](O)[C@H]2C(=O)O (stereo in doubt),,,inactive,inactive,inactive,inactive,inactive,inactive,inactive,,,,
